Consider 88 molecules from PubChem BioAssay AID725 (NMMLSC, 2007).

The campaign covered roughly 1,300 compounds. Fewer than 10 were called active. How the calls were made is not given here. These entries were drawn from the full list.

The target of this assay is N-formyl peptide receptor 2 (Homo sapiens) (UniProt P25090). The assay is described as follows: FPRL1 fluorescent ligand binding inhibitors, primary screen, selectivity assay for FPR ligand SAR project, cell-based, flow cytometry, HTS counterscreen (AID 725). The following applies: FPRL1-expressing cells, active compounds read high, concentration not given here.
N-formyl peptide receptor 2 (Homo sapiens), sequence (P25090 whole entry, looked up): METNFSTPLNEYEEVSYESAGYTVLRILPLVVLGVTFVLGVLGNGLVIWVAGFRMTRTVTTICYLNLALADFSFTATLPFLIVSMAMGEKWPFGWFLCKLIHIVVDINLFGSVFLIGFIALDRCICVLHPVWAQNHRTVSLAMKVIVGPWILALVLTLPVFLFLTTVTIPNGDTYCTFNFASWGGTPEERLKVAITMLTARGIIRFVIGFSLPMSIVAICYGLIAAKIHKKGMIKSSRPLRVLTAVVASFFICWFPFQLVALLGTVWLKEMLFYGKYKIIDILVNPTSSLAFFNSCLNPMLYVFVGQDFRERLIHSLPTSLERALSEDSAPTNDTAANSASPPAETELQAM
One may read the inhibition as the relative decrease from the control value, in per cent. In the case of `O=C(O)C1CCCCC1C(=O)Nc1ccc(O)cc1` (stereo not drawn), the inhibition is -4.1% (inactive). With `CCCCCCc1cc2c(=O)c(-c3nc4ccccc4n3C)c(C(F)(F)F)oc2cc1O` the figure was 3.9% (inactive); with `NC(=O)c1c(NC(=O)C2C3C=CC(C3)C2C(=O)O)sc2c1CCCCC2` (stereo not drawn), 7.3% (inactive). With `CCOC(=O)c1c(NC(=O)c2cccc(Cl)c2)sc2c1CCCC2` the figure was 3.1% (inactive); with `COc1ccc(OC)c(C2SCCN2S(=O)(=O)c2ccc(C)cc2)c1` (stereo not drawn), 6.1% (inactive); with `COC(=O)c1c[nH]n2c(=O)c(C(C)C)c(C)nc12`, -13.8% (inactive).

`CC(C)c1ccc(CN(Cc2ccco2)C(=O)c2ccc(F)cc2)cc1`: the inhibition is -3.3% (inactive). `Cc1cc(=O)n2[nH]cc(C(=O)O)c2n1`: the inhibition is -16.5% (inactive). With `CCOc1ccc(N(C)C(=O)[C@H]2[C@@H]3C[C@@H]4[C@H]2C(=O)O[C@@H]4C3)cc1` the figure was 19.5% (inactive); with `Cc1ccc(N2C(=O)CSC2c2ccccc2F)cc1C` (stereo not drawn), -4.3% (inactive); with `Cc1ccc2c(c1)oc(=O)n2C(=O)COc1ccccc1`, 4.9% (inactive). With `O=C1C(=O)N(CCCN2CCOCC2)C(c2ccc(Cl)cc2)/C1=C(\O)c1ccccc1` (stereo not drawn) the figure was 6.2% (inactive); with `CCOC(=O)N1CCC(c2cc(=O)n3[nH]cc(C(=O)Nc4ccc(OCC)cc4)c3n2)CC1`, -5.2% (inactive); with `Cc1ccc(F)cc1N1C(=O)CSC1c1ccc(Br)cc1` (stereo not drawn), 1.5% (inactive). With `Cc1cc(C)cc(N2C(=O)CSC2c2ccccc2Br)c1` (stereo not drawn) the figure was -7.5% (inactive); with `CCOC(=O)c1c(NC(=O)c2ccccc2OCC)sc2c1CCCC2`, -11.3% (inactive).

For `O=C1C(=O)N(c2ccccn2)C(c2cccnc2)/C1=C(/O)c1ccccc1` (stereo not drawn), the inhibition was 4.3% (inactive). Turning to `CCn1c2c(c(=O)n3ncc(C(=O)O)c13)CN(Cc1ccccc1)CC2`, the inhibition was 9.1% (inactive).

Consider `Cc1ccc(N2C(=O)C(=O)/C(=C(\O)c3ccc(Cl)cc3)C2c2ccc(O)cc2)cc1Br` (stereo not drawn), for which the inhibition was -2.4% (inactive). Take `COc1ccc(C2/C(=C(\O)c3ccccc3)C(=O)C(=O)N2CCN2CCOCC2)cc1` (stereo not drawn): the inhibition was 0.4% (inactive).

With `COc1ccccc1C1CC(=O)NC2=C1C(=O)CC(c1ccccc1Cl)C2` (stereo not drawn), the inhibition was 0.3% (inactive). As to `COc1ccccc1NC(=O)CSc1nncn2c1cc1occc12`, the inhibition was 34.6% (active). For `CCOc1cc(C2C(C(=O)c3ccco3)=C(O)C(=O)N2CC2CCCO2)ccc1O` (stereo not drawn), the inhibition was 0.5% (inactive). With `COc1ccccc1C1SCCN1S(=O)(=O)c1ccc(F)cc1` (stereo not drawn) the figure was 11.3% (inactive); with `Cc1ccc(N2C(=O)C(=O)/C(=C(\O)c3ccc(Cl)cc3)C2c2cccnc2)cc1Br` (stereo not drawn), 4.5% (inactive). Turning to `COc1ccccc1C(CC(=O)NCc1cccs1)n1cccc1` (stereo not drawn), the inhibition is 12% (inactive).

For the molecule `CCC(Sc1nc2ncccc2o1)C(=O)Nc1ccccc1OC` (stereo not drawn), the inhibition is -16.4% (inactive). In the case of `COc1ccc(-c2c(C)[nH]n3c(=O)c4c(nc23)CCCC4)cc1`, the inhibition is -4.2% (inactive). With `Cc1onc(-c2c(Cl)cccc2Cl)c1C(=O)NC1CCCCC1` the figure was -7.3% (inactive). For the molecule `COC(=O)c1c(NC(=O)c2ccc(F)cc2)sc(C)c1C`, the inhibition was -4.9% (inactive).

Take `CCOC(=O)c1c(NC(=O)c2csc3c2CCCC3)sc2c1CCCC2`: the inhibition is -7% (inactive). With `Cc1ccc(C2/C(=C(\O)c3ccc(F)cc3)C(=O)C(=O)N2CCN2CCOCC2)o1` (stereo not drawn) the figure was 5.6% (inactive); with `COc1ccc(Br)cc1CNC(=O)Cn1c(=O)oc2ccccc21`, -20.3% (inactive); with `Cc1onc(-c2ccccc2Cl)c1C(=O)NC1CCCCC1`, 4.7% (inactive). With `Cc1nnc(N2C(=O)C(=O)/C(=C(/O)c3ccccc3)C2c2ccc(Cl)cc2)s1` (stereo not drawn) the figure was -5% (inactive); with `CCOC(=O)c1c(NC(=O)c2ccc(Cl)cc2)sc2c1CCC(C)C2` (stereo not drawn), -4.7% (inactive). As to `CCC(=O)Oc1ccc2c(C)c(Cc3ccccc3)c(=O)oc2c1C`, the inhibition was -5.7% (inactive). With `CC(C)CCN(Cc1ccco1)C(=O)c1noc2c1CCCC2` the figure was -3% (inactive); with `CCc1cc2c(=O)c(-c3nc4ccccc4s3)c(C)oc2c(CN2CCCCC2)c1O`, -7.2% (inactive). With `CCCOc1ccc(C2C(C(=O)c3cc4ccccc4o3)=C(O)C(=O)N2CCN(C)C)cc1` (stereo not drawn) the figure was -0.2% (inactive); with `Cc1cccc(N2C(=O)CSC2c2cccc(F)c2)c1` (stereo not drawn), -31.8% (inactive); with `CCOC(=O)c1c(NC(=O)c2ccccc2C(=O)O)sc(C)c1C`, -6.4% (inactive). With `COc1ccc(C2/C(=C(/O)c3ccccc3)C(=O)C(=O)N2c2ccc(F)cc2)c(OC)c1` (stereo not drawn) the figure was 3.6% (inactive); with `C=CCN1C(=O)C2C(c3ccccc3)C=CC(c3ccccc3)C2C1=O` (stereo not drawn), -6.2% (inactive). Turning to `CCOC(=O)c1c(CC(C)C)csc1NC(=O)c1ccccc1F`, the inhibition is -1.5% (inactive). In the case of `CCN(CC)Cc1c(O)ccc2c(=O)c(-c3ccc(OC)c(OC)c3)c(C(F)(F)F)oc12`, the inhibition is -8.6% (inactive). For the molecule `CCOC(=O)C1NN=C(C(=O)c2ccc(OC)cc2)C1c1ccccc1` (stereo not drawn), the inhibition is 3.5% (inactive). For the molecule `COc1ccc(C2C(C(=O)c3cc4ccccc4o3)=C(O)C(=O)N2c2nccs2)cc1` (stereo not drawn), the inhibition was 1% (inactive). As to `O=C(Oc1ccc2c(=O)c(Oc3ccccc3Br)c(C(F)(F)F)oc2c1)c1cccs1`, the inhibition was -1.4% (inactive). With `O=C(c1ccccc1F)N1c2ncnn2C2(CCCCC2)[C@@H]2CCCC[C@@H]21` the figure was 2.4% (inactive); with `COC(=O)c1c(NC(=O)c2cccc(C)c2)sc2c1CCC(C)C2` (stereo not drawn), -8.1% (inactive). As to `O=C(O)CCN1C(=O)C(=O)/C(=C(/O)c2ccccc2)C1c1ccccc1[N+](=O)[O-]` (stereo not drawn), the inhibition was 1.1% (inactive). On to `COc1cccc(OC)c1C(=O)Oc1ccc2c(=O)c(Oc3ccc4ccccc4c3)c(C(F)(F)F)oc2c1`, for which the inhibition was 4.4% (inactive). With `CN1C(=O)C2(/C(=C(/O)c3ccccc3)C(=O)C(=O)N2CC2CCCO2)c2ccccc21` (stereo not drawn) the figure was -3.7% (inactive); with `Cc1ccc(/C(O)=C2\C(=O)C(=O)N(c3nnc(C)s3)C2c2ccc(Cl)cc2)cc1` (stereo not drawn), -9.8% (inactive). In the case of `COc1cc(C2C(C(=O)c3cc4ccccc4o3)=C(O)C(=O)N2CCN(C)C)ccc1O` (stereo not drawn), the inhibition is -0.3% (inactive). Consider `Cc1onc(-c2c(Cl)cccc2Cl)c1C(=O)N1CCCCCC1`, for which the inhibition was -6.1% (inactive).

With `Cc1ccc(N2C(=O)CSC2c2ccc(C(C)(C)C)cc2)cc1F` (stereo not drawn), the inhibition was -16.2% (inactive).

Consider `Cc1ccc(C)c(-c2n[nH]n3c2nc(=O)c2ccccc23)c1`, for which the inhibition was -23.5% (inactive).

As for `CCCCn1c(=O)c2oc3ccccc3c2n(Cc2cccc(C)c2)c1=O`, the inhibition was -15.7% (inactive). With `COc1ccc(N2C(=O)CSC2c2ccc(C(C)C)cc2)cc1` (stereo not drawn) the figure was 4.8% (inactive). As for `CC(C)n1c(=O)c2oc3ccccc3c2n(Cc2ccccc2F)c1=O`, the inhibition is 11.7% (inactive). With `O=C(C1=C(O)C(=O)N(CCN2CCOCC2)C1c1cccnc1)c1cccs1` (stereo not drawn) the figure was -0.7% (inactive).

Consider `CN(C)CCCN1C(=O)C(O)=C(C(=O)c2ccco2)C1c1ccccc1` (stereo not drawn), for which the inhibition was 9.4% (inactive).

In the case of `CC1CCN(Cn2nc(-c3ccco3)n(-c3ccccc3)c2=S)CC1`, the inhibition is 6.9% (inactive). With `CCOC(=O)Cc1c(C)nc2c(C#N)c(C)[nH]n2c1=O` the figure was 5.1% (inactive). For `CCOC(=O)c1c(NC(=O)C2C3CCC(O3)C2C(=O)O)sc2c1CCC(CC)C2` (stereo not drawn), the inhibition is 0.3% (inactive). With `CC(C)c1ccc(C2/C(=C(\O)c3ccccc3)C(=O)C(=O)N2c2nc3ccccc3s2)cc1` (stereo not drawn) the figure was 0% (inactive); with `CCc1ccc(Oc2c(C(F)(F)F)oc3cc(OCC(=O)OC4CCCCC4)ccc3c2=O)cc1`, 1.4% (inactive); with `O=C1C(=O)N(CCN2CCOCC2)C(c2ccco2)/C1=C(\O)c1ccc(F)cc1` (stereo not drawn), 5.5% (inactive). As to `O=C(C(Cc1ccccc1)N1Cc2ccccc2C1=O)N1CCOCC1` (stereo not drawn), the inhibition was -13.3% (inactive).

For the molecule `COc1ccc(Br)cc1CNC(=O)Cn1ncc2ccccc21`, the inhibition was -17.2% (inactive). With `COc1ccccc1-c1c(C)oc2c(CN3CCCCC3C)c(O)ccc2c1=O` (stereo not drawn) the figure was -3.9% (inactive). Turning to `CCOc1ccc(C2/C(=C(/O)c3ccccc3)C(=O)C(=O)N2c2ccc(C)c(Br)c2)cc1` (stereo not drawn), the inhibition is 1.2% (inactive).

Take `NC(=O)c1c(NC(=O)C2CC3CCC2C3)sc2c1CCCC2` (stereo not drawn): the inhibition is 9% (inactive). With `CCOC(=O)c1c(NC(=O)c2cccs2)sc2c1CCC(C(C)(C)C)C2` (stereo not drawn) the figure was -4.5% (inactive).

With `O=C1c2cccc3cccc(c23)N1S(=O)(=O)c1ccccc1`, the inhibition is -5% (inactive).

Turning to `COC(=O)c1c(NC(=O)c2cccc(Cl)c2)sc2c1CCCC2`, the inhibition is 4.4% (inactive).

With `O=C1C(=O)N(CCCN2CCOCC2)C(c2cccc(Br)c2)/C1=C(\O)c1ccccc1` (stereo not drawn), the inhibition is 5.8% (inactive). Regarding `CCN(C(=O)c1noc2c1CC(C)CC2)c1cccc(C)c1` (stereo not drawn), the inhibition was -9.6% (inactive). Regarding `CCOC(=O)c1oc2cc(OCc3ccc(F)cc3)ccc2c(=O)c1-c1ccccc1OC`, the inhibition was 1.2% (inactive). Regarding `COc1cccc(NC(=O)C2CCC(=O)N2S(=O)(=O)c2ccccc2)c1` (stereo not drawn), the inhibition is -2.9% (inactive). With `COC(=O)c1c(NC(=O)c2ccc(Cl)c(Cl)c2)sc2c1CCCC2` the figure was -2.7% (inactive); with `Cc1nnc(N2C(=O)C(O)=C(C(=O)c3ccco3)C2c2ccc(Cl)cc2)s1` (stereo not drawn), 0.1% (inactive); with `CCc1nn(Cc2ccccc2F)c(=O)c2cc3cc(C)ccc3n12`, -0.2% (inactive). With `CCOc1ccccc1C1C(C#N)=C(SC)NC(=O)C1C(=O)OC` (stereo not drawn) the figure was 7.1% (inactive); with `CCN(CC)C(=O)c1c(NC(=O)c2cccc(C)c2)sc2c1CCCCC2`, 0.5% (inactive); with `COc1ccc(OC)c(C(=O)CC2(O)C(=O)N(C)c3ccccc32)c1` (stereo not drawn), 1.1% (inactive).
